Usually inhibition stands for the change of the read-out against control, counted positive when it falls.

Experiment [1] is described as follows: antimalarial activity against Dd2 strain (AID 2302;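 active means growth inhibition above 50% at the single 2 µM test dose, taken to imply half-maximal potency below 2 µM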;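 further: 0% = DMSO untreated growth and 100% = chloroquine plus artemisinin killed control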). The note with it: P. falciparum Dd2 in RBCs, LDH growth readout, 72 h; at 2 µM; active compounds read high.
For experiment [2], the target named is L-lactate dehydrogenase (Plasmodium falciparum (isolate CDC / Honduras)) (UniProt Q27743). Nature of the experiment: PfLDH activity inhibition – cell lysate, 3D7 strain, counter-screen for P. falciparum growth inhibition project (AID 2304).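 Further: 0% = vehicle and 100% = reference inhibitor.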 The note with it: P. falciparum 3D7 crude extract, LDH APAD/NBT absorbance; at 2 µM; active compounds read high. (A counterscreen serves to expose hits that act by an unwanted route or on another target.)

Experiment [3] can be described thus: inhibition of 3D7 malaria parasite growth – strain 3D7 (AID 2306).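 Further: 0% = DMSO wells and 100% = chloroquine plus artemisinin control wells.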 The note with it: P. falciparum 3D7 erythrocytic growth, LDH absorbance, 72 h; at 2 µM; active compounds read high.
Experiment [4] addresses Calcium-dependent protein kinase 1 (Plasmodium falciparum (isolate 3D7)) (UniProt P62344). Nature of the experiment: PfCDPK1 kinase inhibitors, biochemical, TCAMS library (AID 1159585; cut-off not given, nearly all actives have IC50 up to about 0.98 µM;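 further: inhibitors leave more ATP so luminescence rises with inhibition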). The note with it: recombinant PfCDPK1, Kinase-Glo ATP depletion luminescence.
Experiment [5] deals with Plasmodium falciparum protein kinase 6 (PK6, PF3D7_1337100) (UniProt Q8IDW1). Nature of the experiment: PfPK6 kinase inhibitors, biochemical, TCAMS library (AID 1159586). The note with it: recombinant PfPK6, Kinase-Glo ATP depletion luminescence. On the technique in general: In Kinase-Glo more light means more ATP remaining.
Experiment [6] concerns the target Protein kinase 7 (PK7), Plasmodium falciparum 3D7 (PF3D7_0213400) (UniProt Q7YTF7). Nature of the experiment: inhibition of Plasmodium PK7 catalytic activity – biochemical, TCAMS antimalarial set, Kinase-Glo luminescence (AID 1159587). The note with it: recombinant PfPK7, Kinase-Glo ATP depletion luminescence.
For experiment [7], the target named is Calcium-dependent protein kinase 4 (Plasmodium falciparum (isolate 3D7)) (UniProt Q8IBS5). Nature of the experiment: PfCDPK4 kinase inhibitors, biochemical, TCAMS library (AID 1159588; cut-off not given, nearly all actives have IC50 up to about 0.91 µM). The note with it: recombinant PfCDPK4, Kinase-Glo ATP depletion luminescence.
Experiment [8] in a line: HepG2 cytotoxicity, primary screen, cytotoxicity control for P. falciparum antimalarial project, cell-based, ATP luminescence (AID 2303;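 active means inhibition above 50%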;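 further: 0% = DMSO wells and 100% = digitonin-killed cells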). The note with it: HepG2 viability, 24-48 h, at 10 µM, active compounds read high.

SMILES strings stand for the structures. Unmarked numbers belong to inactive results. For some of these results: Measured potencies and affinities stand elsewhere. Active and inactive are the calls of the source. Unless noted, how the calls were made is not given here.

Plasmodium falciparum protein kinase 6 (PK6, PF3D7_1337100), sequence (Q8IDW1 1-305): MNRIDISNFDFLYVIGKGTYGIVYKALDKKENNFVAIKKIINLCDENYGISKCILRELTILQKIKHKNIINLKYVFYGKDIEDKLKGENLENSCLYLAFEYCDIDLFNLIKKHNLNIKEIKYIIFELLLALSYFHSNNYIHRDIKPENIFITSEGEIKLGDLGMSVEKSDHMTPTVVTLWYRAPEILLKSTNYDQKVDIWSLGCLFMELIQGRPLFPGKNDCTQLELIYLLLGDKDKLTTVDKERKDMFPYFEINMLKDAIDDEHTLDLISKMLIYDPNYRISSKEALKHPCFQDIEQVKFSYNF
Calcium-dependent protein kinase 4 (Plasmodium falciparum (isolate 3D7)), sequence (Q8IBS5 whole entry, looked up): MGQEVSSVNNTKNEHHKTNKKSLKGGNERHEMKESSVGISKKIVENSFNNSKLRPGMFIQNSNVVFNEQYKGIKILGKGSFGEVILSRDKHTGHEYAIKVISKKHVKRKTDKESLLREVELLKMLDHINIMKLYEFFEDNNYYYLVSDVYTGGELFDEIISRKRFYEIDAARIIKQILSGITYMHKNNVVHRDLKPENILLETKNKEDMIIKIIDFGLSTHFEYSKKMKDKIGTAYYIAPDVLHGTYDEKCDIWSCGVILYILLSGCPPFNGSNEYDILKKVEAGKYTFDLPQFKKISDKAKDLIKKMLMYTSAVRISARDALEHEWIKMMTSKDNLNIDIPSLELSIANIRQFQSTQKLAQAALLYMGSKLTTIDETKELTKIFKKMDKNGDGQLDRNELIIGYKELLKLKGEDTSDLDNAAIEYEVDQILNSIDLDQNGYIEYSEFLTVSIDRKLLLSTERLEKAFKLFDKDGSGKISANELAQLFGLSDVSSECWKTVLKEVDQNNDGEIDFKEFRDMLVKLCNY
Protein kinase 7 (PK7), Plasmodium falciparum 3D7 (PF3D7_0213400), sequence (Q7YTF7 1-343): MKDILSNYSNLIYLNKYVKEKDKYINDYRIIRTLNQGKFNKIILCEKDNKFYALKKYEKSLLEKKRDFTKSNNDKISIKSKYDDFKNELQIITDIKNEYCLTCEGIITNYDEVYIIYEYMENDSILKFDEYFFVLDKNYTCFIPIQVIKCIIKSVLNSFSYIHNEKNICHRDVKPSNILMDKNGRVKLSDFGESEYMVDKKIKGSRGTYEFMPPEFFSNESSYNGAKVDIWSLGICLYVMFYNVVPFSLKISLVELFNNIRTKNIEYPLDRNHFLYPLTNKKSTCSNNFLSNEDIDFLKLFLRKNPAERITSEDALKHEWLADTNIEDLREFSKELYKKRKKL
Calcium-dependent protein kinase 1 (Plasmodium falciparum (isolate 3D7)), sequence (P62344 whole entry, looked up): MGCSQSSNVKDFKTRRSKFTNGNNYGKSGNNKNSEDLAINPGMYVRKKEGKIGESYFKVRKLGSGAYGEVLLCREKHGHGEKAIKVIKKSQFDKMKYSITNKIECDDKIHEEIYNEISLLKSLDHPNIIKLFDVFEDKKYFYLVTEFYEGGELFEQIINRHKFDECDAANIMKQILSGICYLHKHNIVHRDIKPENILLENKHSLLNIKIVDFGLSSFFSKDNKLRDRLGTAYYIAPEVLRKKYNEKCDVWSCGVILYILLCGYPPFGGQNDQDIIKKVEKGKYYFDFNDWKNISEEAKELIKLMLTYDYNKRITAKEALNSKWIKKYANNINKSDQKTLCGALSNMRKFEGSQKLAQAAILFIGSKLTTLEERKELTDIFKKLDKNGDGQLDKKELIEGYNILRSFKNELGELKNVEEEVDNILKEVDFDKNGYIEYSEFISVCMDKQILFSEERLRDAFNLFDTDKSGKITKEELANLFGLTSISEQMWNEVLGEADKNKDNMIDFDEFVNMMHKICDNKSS
L-lactate dehydrogenase (Plasmodium falciparum (isolate CDC / Honduras)), sequence (Q27743 whole entry, looked up): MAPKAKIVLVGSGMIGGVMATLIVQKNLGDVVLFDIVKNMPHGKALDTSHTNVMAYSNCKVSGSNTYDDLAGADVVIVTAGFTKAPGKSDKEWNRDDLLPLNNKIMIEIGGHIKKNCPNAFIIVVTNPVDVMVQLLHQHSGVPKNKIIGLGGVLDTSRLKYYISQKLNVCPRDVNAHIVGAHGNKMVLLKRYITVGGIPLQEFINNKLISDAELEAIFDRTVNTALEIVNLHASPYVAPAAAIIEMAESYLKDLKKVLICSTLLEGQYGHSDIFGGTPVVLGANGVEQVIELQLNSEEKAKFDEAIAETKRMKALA

In the case of `COc1ccc2nc3cc(Cl)ccc3c(Nc3ccc(Oc4ccc(Nc5c6ccc(Cl)cc6nc6ccc(OC)cc56)cc4)cc3)c2c1`, the growth inhibition in experiment [1] is 93% (active); in experiment [3] it was 86% (active). Also, the inhibition in experiment [2] is 7%. For the same molecule, the result in experiment [4], in experiment [5], in experiment [6] and in experiment [7] was inactive.

In the case of `O=C(NCCCCN1CCC(c2ccc3c(c2OCCCO)CCCC3)CC1)c1ccc(-c2ccc(C(F)(F)F)cc2)c(CO)c1`, the inhibition was 66% (active) in experiment [8] and 4% in experiment [2]. Further, the growth inhibition in experiment [3] is 95% (active). Further, the result in experiment [4], in experiment [5], in experiment [6] and in experiment [7] was inactive.

Turning to `Nc1nc2ccc(CNc3ccc(C(=O)N[C@@H](CCC(=O)O)C(=O)O)cc3)cc2c(=O)[nH]1`, the figures for the inhibition in experiment [8] and in experiment [2] were 2% and 3%, respectively. The growth inhibition in experiment [3] is 96% (active). In addition, the result in experiment [4], in experiment [5], in experiment [6] and in experiment [7] was inactive.

As to `Cc1[nH]c(C)c(-c2ccc(Oc3ccc(S(C)=O)cc3)cc2)c(=O)c1Br` (stereo not drawn), the results for the growth inhibition in experiment [1] and in experiment [3] were 64% (active) and 91% (active), respectively. Besides, the inhibition in experiment [2] is 0%. For the same molecule, the outcome in experiment [4], in experiment [5], in experiment [6] and in experiment [7] was inactive.

As to `S=C(Nc1ccc(Cl)cc1)Nc1ccc(Nc2ccccc2)cc1`, the values for the inhibition in experiment [8] and in experiment [2] were 14% and -4%, respectively. For the same molecule, the growth inhibition in experiment [3] was 84% (active). Further, the outcome in experiment [4], in experiment [5], in experiment [6] and in experiment [7] was inactive.

As for `N=C(N)c1nc2ccccc2s1`, the inhibition in experiment [8] is 1%; in experiment [2], -1%. For the same molecule, in experiment [3], the growth inhibition was 87% (active). The result in experiment [4], in experiment [5], in experiment [6] and in experiment [7] was inactive.

Turning to `Cc1cccc(-c2c(C)nc(N)nc2N)c1`, the growth inhibition in experiment [1] is -9%; in experiment [3], 88% (active). In addition, the inhibition in experiment [2] was -6%. Besides, the outcome in experiment [4], in experiment [5], in experiment [6] and in experiment [7] was inactive.

`CC(CC1CCCCC1)NCc1ccccc1OCCC(=O)N1CCCC1C(N)=O` (stereo not drawn): the inhibition was 5% in experiment [8] and 8% in experiment [2]. Further, in experiment [3], the growth inhibition is 97% (active). The outcome in experiment [4], in experiment [5], in experiment [6] and in experiment [7] was inactive.

For `COc1ccc(NS(=O)(=O)c2ccc(Oc3nc(C)nc4sc5c(c34)CCCC5)cc2)cc1`, the values for the inhibition in experiment [8] and in experiment [2] were 5% and -2%, respectively. In addition, in experiment [3], the growth inhibition was 96% (active). The outcome in experiment [4], in experiment [5], in experiment [6] and in experiment [7] was inactive.

Regarding `COc1ccc(Cl)cc1N1CCN(CCCNC(=O)c2ccc(-c3nc4c(C)cccc4[nH]3)s2)CC1`, the values for the inhibition in experiment [8] and in experiment [2] were -2% and 5%, respectively. For the same molecule, the growth inhibition in experiment [3] is 98% (active). Moreover, the outcome in experiment [4], in experiment [5], in experiment [6] and in experiment [7] was inactive.

With `Cc1nc(Cl)c2c(-c3ccccc3)csc2n1`, the figures for the inhibition in experiment [8] and in experiment [2] were -11% and 1%, respectively. The growth inhibition in experiment [3] was 84% (active). In addition, the result in experiment [4], in experiment [5], in experiment [6] and in experiment [7] was inactive.

In the case of `Cc1csc2nc(C(C)c3ccc(NC(=O)c4cccs4)cc3)oc(=O)c12` (stereo not drawn), the inhibition was -5% in experiment [8] and -3% in experiment [2]. Further, in experiment [3], the growth inhibition was 90% (active). Further, the outcome in experiment [4], in experiment [5], in experiment [6] and in experiment [7] was inactive.

For `O=C(Nc1cccc(Cl)c1)c1cc2ccccc2cc1O`, the inhibition in experiment [8] is 4%; in experiment [2], -8%. Also, in experiment [3], the growth inhibition was 97% (active). Further, the result in experiment [4], in experiment [5], in experiment [6] and in experiment [7] was inactive.

Take `Cc1cc(OCCCN2CCC(NC(=O)c3ccc(Br)cc3)C2)c2ccccc2n1` (stereo not drawn): the inhibition in experiment [8] was 13%; in experiment [2], -3%. The growth inhibition in experiment [3] is 85% (active). The outcome in experiment [4], in experiment [5], in experiment [6] and in experiment [7] was inactive.

`CC(C)CNC(=O)c1ccc(-c2cccc(CN3CCC(N4CCCC4)CC3)c2)nc1`: the results for the inhibition in experiment [8] and in experiment [2] were 4% and -3%, respectively. Also, the growth inhibition in experiment [3] was 81% (active). Also, the result in experiment [4], in experiment [5], in experiment [6] and in experiment [7] was inactive.

For `CCCCNC(=O)C1CCCN(C(=O)c2ccc(O)c(-c3ccc(Cl)c(Cl)c3)c2)C1` (stereo not drawn), the results for the inhibition in experiment [8] and in experiment [2] were 3% and 2%, respectively. Moreover, the growth inhibition in experiment [3] was 83% (active). In addition, the result in experiment [4], in experiment [5], in experiment [6] and in experiment [7] was inactive.

As for `COc1ccc(CN2CCN(CC(=O)Nc3cc(Cl)ccc3-n3cncn3)CC2)cc1F`, the inhibition in experiment [8] is 0%; in experiment [2] it was -1%. Besides, in experiment [3], the growth inhibition is 93% (active). Further, the outcome in experiment [4], in experiment [5], in experiment [6] and in experiment [7] was inactive.

As for `CO/N=C(\C)c1ccc2c(c1)CCN(CCC1CCC(NC(=O)c3cccc(-c4noc(C)n4)c3)CC1)CC2` (stereo not drawn), the inhibition is 42% in experiment [8] and -1% in experiment [2]. The growth inhibition in experiment [3] was 90% (active). In addition, the outcome in experiment [4], in experiment [5], in experiment [6] and in experiment [7] was inactive.

For `O=C(NCCCCN1CCC(c2ccc3c(c2OCCOCCO)CCCC3)CC1)c1ccc(-c2ccc(C(F)(F)F)cc2)cc1`, the inhibition in experiment [8] is 44%; in experiment [2], -5%. For the same molecule, in experiment [3], the growth inhibition is 97% (active). For the same molecule, the outcome in experiment [4], in experiment [5], in experiment [6] and in experiment [7] was inactive.

Values taken from PubChem BioAssay.
